# Compound activity (PubChem)
# FGF22 binding – shifts melting point of recombinant human FGF22; recombinant FGF22 thermal shift, SYPRO orange fluorescence; percent of sucrose octasulfate shift, DMSO zero; 1.5% of 340,000 active; activity (Tm shift, normalised), % at 9.99 µM; AID 651658; Q9HCT0;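 active means mean Tm shift, scaled 0 neutral to 100 positive control, at about 1.3% or above, every replicate too, limit read from the data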
# Target sequence (Q9HCT0 whole entry, looked up): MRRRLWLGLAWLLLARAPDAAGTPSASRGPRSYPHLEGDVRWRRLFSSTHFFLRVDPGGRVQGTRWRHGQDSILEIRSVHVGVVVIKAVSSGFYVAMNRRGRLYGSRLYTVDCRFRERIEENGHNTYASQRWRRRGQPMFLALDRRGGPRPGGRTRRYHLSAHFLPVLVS
# ERAP1 inh – ERAP1 (human) enzyme inhibition; recombinant ERAP1, Leu-AMC fluorescence, 60 min; 0.15% of 340,000 active; inhibition, % at 10.7 µM; Q9NZ08;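 active means mean replicate inhibition of at least 30%, or all replicates individually reaching that 30% level; inactive means mean below 30% and not every replicate reaching it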;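 further: 0% = neutral control wells and 100% = L-leucinethiol positive control wells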
# SIRT5 block – inhibitors of human sirtuin-5 desuccinylase; Purified SirT5, succinyl-peptide AMC, trypsin-coupled fluorescence; 1.1% of 330,000 active; inhibition, % at 15 µM; in the data active means inhibition above about 15%
# CASP6 VEID inh – inhibitors of human caspase-6; P55212; purified caspase-6, Z-VEID-R110 cleavage fluorescence; inhibition, % at 12.5 µM; 0.53% of 350,000 active;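 active means mean inhibition across replicates at least about 35%, with every replicate also reaching that limit, limit read from the data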;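 further: 0% = median of neutral control wells and 100% = no fluorescence left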
# Target sequence (P55212 24-179 limits assumed): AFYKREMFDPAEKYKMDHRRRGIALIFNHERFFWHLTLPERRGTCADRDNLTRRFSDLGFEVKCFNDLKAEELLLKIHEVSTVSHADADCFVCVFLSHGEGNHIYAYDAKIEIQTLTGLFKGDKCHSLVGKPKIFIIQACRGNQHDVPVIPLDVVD
# Target sequence (P55212 194-293 limits assumed): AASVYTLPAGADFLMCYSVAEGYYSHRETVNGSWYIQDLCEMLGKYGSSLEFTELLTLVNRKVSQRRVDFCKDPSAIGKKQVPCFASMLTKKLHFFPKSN
# The depositor's hits bear a star; / = no result shown; ! = not active in a repeat. Compounds with a hit are over-represented: about 3.1% of the library has one in this group of screens.
SMILES,FGF22 binding,ERAP1 inh,SIRT5 block,CASP6 VEID inh
COc1cccc(NC(=O)N2CC(=O)N3[C@@H](CO)[C@@H](c4ccc(C#CCC5CCCC5)cc4)[C@@H]3C2)c1,-0.5,-1.4,17.1*,1.5
C[C@@H]1CN([C@H](C)CO)S(=O)(=O)c2ccc(C3=CCCCC3)cc2O[C@H]1CN(C)C(=O)Cc1ccncc1,-0.2,-0.6,17.2*,0.7
CCCNC(=O)C[C@@H]1CC[C@H]2[C@@H](COC[C@@H](O)CN2C(=O)c2ccccn2)O1,-0.2,2.3,-1.9,0.6
C[C@H]1CN([C@@H](C)CO)C(=O)c2cc(NC(=O)C3CC3)ccc2O[C@H]1CN(C)S(=O)(=O)c1cn(C)cn1,0.0,0.5,29.1*,-1.3
CN(C)C(=O)c1cccc(-c2ccccc2[C@H]2[C@@H](C#N)N(C(=O)C3CCC3)[C@@H]2CO)c1,/,0.7,6.3,0.5
Cc1ncsc1CCOC(=O)c1ccc(N2CCOCC2)c([N+](=O)[O-])c1,43.7*,-1.3,-5.5,-3.3
O=C(NC(=O)c1cccc(F)c1)Nc1nc(-c2ccc(F)cc2)cc(C(F)(F)F)n1,43.8*,2.0,-2.2,-2.9
COc1ccc2c3c(n(C)c2c1)[C@@H](CO)N(C(=O)NC(C)C)CC31CN(Cc2nccs2)C1,-0.2,-1.3,1.0,-0.8
C[C@@H]1CCCCO[C@H](CN(C)C(=O)Nc2ccc3c(c2)OCO3)[C@@H](C)CN([C@H](C)CO)C(=O)c2cc(NS(=O)(=O)c3ccccc3)ccc2O1,-0.1,2.3,0.5,1.7
Cc1cc(/C=C\c2nc(O)c([N+](=O)[O-])c(=O)[nH]2)c(C)n1-c1ccccc1,0.1,11.6,7.9,61.1*
Nc1ccc(N2CCOCC2)c2nonc12,0.1,5.2,-5.9,82.9*
O=C(C1CCOCC1)N1CC2(C1)[C@@H](c1ccccc1)[C@@H](CO)N2CCC(F)(F)F,/,-2.3,26.2*,-1.8
C[C@@H]1CN([C@H](C)CO)S(=O)(=O)c2ccc(C3=CCCCC3)cc2O[C@H]1CN(C)C(=O)Cc1ccccc1,-0.7,-0.4,15.1*,0.2
CC(C)C(C(=O)NCc1ccco1)N(CC1CCCO1)C(=O)CNS(=O)(=O)c1ccccc1 (stereo not given),43.3*,-0.6,14.4,-0.7
C[C@@H]1CN([C@H](C)CO)S(=O)(=O)c2ccc(C3=CCCCC3)cc2O[C@@H]1CN(C)C(=O)Cc1ccccc1,-0.7,0.4,12.6,-0.6
COCC(=O)Nc1ccc2c(c1)OC[C@H](C)N(Cc1ccccc1)C[C@@H](C)[C@@H](OC)CN(C)C2=O,0.0,1.4,8.0,1.4
CCCCCCCN1C2=NCCN2c2ccccc21,-0.6,-0.5,-3.3,0.2
CN1C(=O)c2cc(NC(=O)C3CC3)ccc2OC[C@@H]2O[C@H](CC(=O)O)CC[C@H]21,/,2.3,-2.4,-3.2
Oc1ccc(-c2nccc(-c3ccc(Cl)cc3Cl)n2)cc1,0.0,-1.3,18.1*,2.6
CCC(=O)N1C[C@@H](C)[C@H](OC)CN(C)C(=O)c2cc(NS(C)(=O)=O)ccc2OC[C@H]1C,0.0,1.1,-3.8,-1.0
CC(=O)N1[C@H](CO)[C@@H](c2ccccc2)[C@@H]1CNC(=O)CN1CCOCC1,0.4,-0.7,-0.7,7.8
CN1C[C@H]2[C@@H](c3ccccc31)[C@@H](CO)N2C(=O)c1cccnc1,0.1,2.7,1.5,-6.4
CCN1[C@H](C(=O)OC)[C@@H](CO)[C@@H]2Cn3c(ccc(-c4cccc(C(=O)N(C)C)c4)c3=O)[C@@H]21,-0.3,0.6,4.4,1.5
O=C(Nc1nccs1)c1cccc2ccccc12,0.1,-1.7,17.8*,0.7
Cc1ccc(OCC(=O)Nc2ccc(S(=O)(=O)N(C)C3CCN(C)CC3)cc2)c(C)c1,-0.1,89.8*,-1.6,-11.9
SMILES,FGF22 binding,ERAP1 inh,SIRT5 block,CASP6 VEID inh
O=C(C1CC1)N1C[C@@H]2[C@H](c3ccccc31)[C@@H](CO)N2C(=O)Nc1cccc(F)c1,-0.6,-1.3,0.9,-1.1
C[C@@H]1CN([C@@H](C)CO)C(=O)Cc2cc(NC(=O)Nc3cccc4ccccc34)ccc2O[C@H]1CN(C)Cc1ccc(C(=O)O)cc1,-0.2,-16.1,0.0,3.2
O=C(CCn1c2c(c3ccccc31)CCCC2)NNC(=O)c1ccc(Cl)c([N+](=O)[O-])c1,0.2,9.8,26.9*,-2.3
O=C(C[C@@H]1CC[C@@H]2[C@H](COC[C@H](O)CN2Cc2ccc(C(F)(F)F)cc2)O1)NCCc1ccccc1,0.0,-0.1,1.0,0.9
Cc1occc1C(=O)N/N=C/C=C/c1ccccc1,43.1*,1.7,2.7,1.2
COc1ccc(S(=O)(=O)Nc2ccc3c(c2)C(=O)N([C@@H](C)CO)C[C@H](C)[C@H](CN(C)S(=O)(=O)c2ccc(Cl)cc2)OCCCC[C@H](C)O3)cc1,-0.2,1.1,-0.8,1.3
N#C/C(=C(/O)COC(=O)c1cccnc1Cl)c1nc2ccccc2[nH]1,43.6*,1.0,-3.7,1.1
Cc1ccc(S(=O)(=O)N(C)C[C@H]2Oc3cc(C#Cc4ccncc4)ccc3S(=O)(=O)N([C@@H](C)CO)C[C@H]2C)cc1,-0.2,0.1,17.6*,-1.6
O=C(c1ccccc1F)N1CCOCC1,0.2,0.0,-2.4,-0.6
CCC12CN(C(=O)c3ccco3)CC(CC)(CN(C(=O)c3ccco3)C1)C2=O,0.1,-0.6,-1.2,55.3*
C[C@@H]1CCCCO[C@H](CN(C)C(=O)Nc2cccc3ccccc23)[C@@H](C)CN([C@H](C)CO)C(=O)c2cc(N(C)C)ccc2O1,-0.6,1.5,27.0*!,0.0
O=C(C1CCCC1)N1CC(=O)N2[C@H](CO)[C@H](c3ccc(C#CC4CCCC4)cc3)[C@H]2C1,/,-2.1,0.9,-1.1
COc1ccc(-n2c(=S)[nH]c3ncccc3c2=O)cc1,0.0,/,15.2*,1.1
O=C(Cc1ccccc1)c1ccc(O)cc1,-0.1,4.0,17.7*,0.2
CC(=O)c1cccc(CN2CCN(CCc3ccccc3)C(CCO)C2)c1 (stereo not given),-0.2,-3.0,-0.9,0.8
C[C@@H]1CCCCO[C@@H](CN(C)Cc2ccc(C(F)(F)F)cc2)[C@H](C)CN([C@H](C)CO)C(=O)c2cc(NS(=O)(=O)c3ccccc3)ccc2O1,/,-1.1,18.0*,-0.4
N#C/C(=C\C=C\c1ccccc1)C(=O)Nc1ccccc1,44.2*,-1.0,-1.4,0.1
Cc1cc(C)nc(NS(=O)(=O)c2ccc(NC(=O)c3ccc4c(c3)OCCO4)cc2)n1,43.3*,4.0,-3.7,-3.8
COc1ccc(S(=O)(=O)N(C)C[C@@H]2OCCCC[C@@H](C)Oc3ccc(NS(=O)(=O)c4ccc(Cl)cc4)cc3C(=O)N([C@@H](C)CO)C[C@H]2C)cc1,/,2.1,16.9*,0.7
C[C@H](CO)N1C[C@H](C)[C@H](CN(C)C(=O)Nc2ccccc2)Oc2c(NS(=O)(=O)c3ccc(F)cc3)cccc2C1=O,0.3,-0.6,4.7,/
C[C@@H]1CCCCO[C@@H](CN(C)S(=O)(=O)c2ccc(Cl)cc2)[C@@H](C)CN([C@@H](C)CO)C(=O)c2cc(NC(=O)c3ccncc3)ccc2O1,-0.3,2.1,5.0,1.5
Cc1cc(C)c(C(=O)Nc2cccc(F)c2)c(Cl)n1,43.0*,5.2,-0.4,0.0
C/C=C/c1ccc2c(c1)O[C@H](CN(C)C(=O)Nc1cccc(F)c1)[C@H](C)CN([C@H](C)CO)S2(=O)=O,0.2,0.4,4.5,2.4
